{"source": "PubChem BioAssay (EPA / NIEHS)", "note": "Results filed as inconclusive are left out. Active and inactive are the calls of the source. The calls were made as follows: active = hit-call score of the fitted dose curve at least 0.9, where 1 is the maximum; inconclusive = response in the unintended direction; inactive = score below 0.9.", "data": [{"experiment": "ACEA_ER_80hr: ACEA Biosciences xCELLigence Real-Time Cell Analysis on Estrogen Receptor Agonism for Proliferation (AID 2282667)", "settings": "T47D proliferation, impedance (xCELLigence), 80 h", "description": "ACEA_ER is a cell-based, single-readout assay that uses T47D, a human breast cell line, with measurements taken at 80 hours after chemical dosing in a 96-well plate, although TO2 (mc0.srcf) used a 384-well plate. Differences in plate size can be ignored given data normalization.ACEA_ER_80hr is one of two assay component(s) measured or calculated from the ACEA_ER assay. It is designed to make measurements of real-time cell-growth kinetics, a form of growth reporter, as detected with electrical impedance signals by Real-Time Cell Electrode Sensor (RT-CES) technology.Data from the assay component ACEA_ER_80hr was analyzed into 1 assay endpoint. This assay endpoint, ACEA_ER_80hr_Positive, was analyzed in the positive analysis fitting direction relative to DMSO as the negative control and baseline of activity. Using a type of growth reporter, measures of the cells for gain-of-signal activity can be used to understand the signaling at the pathway-level as they relate to the gene ESR1. Furthermore, this assay endpoint can be referred to as a primary readout, because this assay has produced multiple assay endpoints where this one serves a signaling function. To generalize the intended target to other relatable targets, this assay endpoint is annotated to the nuclear receptor intended target family, where the subfamily is steroidal.\nThe xCELLigence system Multi-E-Plate stations were used to measure the time-dependent response to chemicals. Each compound was tested in an eight-point, 1:4 serial dilution series starting at a maximum final concentration of 100 uM. A maximum starting concentration of 0.5% DMSO was present in the 100 uM chemical samples and was diluted along with the test article dilution series. The screen was performed in biological duplicate using two separate, 96-well, E-Plates 96 for each dilution series (n = 2). Positive controls (MG132 and E2) and a negative control (assay media) were tested in quadruplicate on each testing plate. […] Reference compounds were tested with 8 concentrations with 1:5 serial dilutions. All screening was carried out by ACEA Biosciences, Inc. (San Diego, CA). T-47D cells purchased from ATCC were maintained in RPMI1640 media supplemented with 10% characterized fetal bovine serum (FBS). […] Cells were then detached and seeded in E-Plates 96 in assay medium. After overnight monitoring of growth once every hour, compounds were added to […] cells and remained in the medium until the end of the experiment. Cellular responses were then recorded once every 5 min for the first 5 h, and once every hour for an additional 100 h.", "values": [{"smiles": "CCCCCOC(=O)CCCCC", "outcome": "inactive"}, {"smiles": "Nc1ccnc(=O)[nH]1", "outcome": "inactive"}, {"smiles": "CC(C)C(=O)OCCc1ccccc1", "outcome": "inactive"}, {"smiles": "CN(C)c1ccc2nc3ccc(=[N+](C)C)cc-3sc2c1", "outcome": "inactive"}, {"smiles": "CC(=O)c1ccccc1O", "outcome": "inactive"}, {"smiles": "CCCCOCC(C)O", "note": "(stereo not given)", "AC50": "129 nM (active)"}, {"smiles": "CCOC(=O)OC(=O)OCC", "outcome": "inactive"}, {"smiles": "CC=C(C)C=CC=C(C)C", "outcome": "inactive"}, {"smiles": "C=C(C)OC(C)=O", "outcome": "inactive"}, {"smiles": "CC(=O)OCc1ccccc1", "outcome": "inactive"}, {"smiles": "Cc1cc(C)n(CO)n1", "outcome": "inactive"}, {"smiles": "CCCCCCCCCCCCC", "outcome": "inactive"}, {"smiles": "C=CC(=O)O[C@H]1C[C@@H]2CC[C@@]1(C)C2(C)C", "outcome": "inactive"}, {"smiles": "CCC(C)C(=O)OC", "note": "(stereo not given)", "AC50": "27.1 nM (active)"}, {"smiles": "CCCCC(=O)O", "outcome": "inactive"}, {"smiles": "CC1CCC(=O)C1=O", "note": "(stereo not given)", "outcome": "inactive"}, {"smiles": "C=C(C)C(=O)OCCCCCCCCCCCC", "outcome": "inactive"}, {"smiles": "CC(=O)OC/C=C(/C)CCC=C(C)C", "outcome": "inactive"}, {"smiles": "CCCCC1C(=O)N(c2ccccc2)N(c2ccccc2)C1=O", "outcome": "inactive"}, {"smiles": "C=CCNCC=C", "outcome": "inactive"}, {"smiles": "CCCCCCCCCCCCCc1ccccc1", "outcome": "inactive"}, {"smiles": "O=C(O)C(F)(F)C(F)(F)C(F)(F)C(F)(F)C(=O)O", "outcome": "inactive"}, {"smiles": "CCC[Si](OC)(OC)OC", "outcome": "inactive"}, {"smiles": "c1ccc(Nc2cccc3ccccc23)cc1", "outcome": "inactive"}, {"smiles": "CC(C)c1cccc(C(C)C)c1N", "outcome": "inactive"}, {"smiles": "CCCCC/C=C\\C/C=C\\CCCCCCCC(=O)O", "outcome": "inactive"}, {"smiles": "[Cl][Eu]([Cl])[Cl]", "outcome": "inactive"}, {"smiles": "CC(C)(CO)C(O)C(=O)NCCCO", "note": "(stereo not given)", "outcome": "inactive"}, {"smiles": "C=CCCCCCCCCO", "outcome": "inactive"}, {"smiles": "CC(=O)CCC1=C(C)CCCC1(C)C", "outcome": "inactive"}, {"smiles": "CCCCc1ccc(Cl)cc1", "outcome": "inactive"}, {"smiles": "CCCCCCCOC(=O)c1ccc(O)cc1", "AC50": "496 nM (active)"}, {"smiles": "CC(=O)OC(C)c1ccccc1", "note": "(stereo not given)", "outcome": "inactive"}, {"smiles": "CCCCCCCCCCCCc1ccc(O)cc1", "AC50": "350 nM (active)"}, {"smiles": "Oc1ccc(-c2ccccc2)c(Cl)c1", "AC50": "10500 nM (active)"}, {"smiles": "Cc1cccc(C(C)(C)C)c1O", "outcome": "inactive"}, {"smiles": "CC1=C(O)C(=O)C(C)O1", "note": "(stereo not given)", "outcome": "inactive"}, {"smiles": "Nc1ccc(C(=O)OCCCOC(=O)c2ccc(N)cc2)cc1", "outcome": "inactive"}, {"smiles": "CC(C)(C)N", "outcome": "inactive"}, {"smiles": "O=C1CCCCCCCCCCC1", "outcome": "inactive"}]}]}
